Measured values published in the supplement of paper PMC6555819.

Experiments:
Experiment in all cases: PBM binding z-score (relative to random genomic background probes); higher = stronger binding; sequences stand for … in GC…GCGATTGACAGCGTAGAATGAAGG
[1] = tested on: FXR:RXRa (NR concentration 270 nM, RXRa partner concentration 90 nM)
How it was run: (§1)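 Binding z-scores were set against random background probes. The data came from custom Agilent 4×180K protein-binding microarrays carrying double-stranded probes with 34-nt variable regions, incubated 1 h with ligand-free nuclear receptor dimers. Partner-specific antibodies detected binding, and scanned fluorescence was regression-normalized.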

[2] = tested on: LXRa:RXRa (NR concentration 270 nM, RXRa partner concentration 90 nM)
How it was run: as §1

[3] = tested on: LXRa homodimer (NR concentration 270 nM)
How it was run: as §1

[4] = tested on: LXRb:RXRa (NR concentration 270 nM, RXRa partner concentration 90 nM)
How it was run: as §1

[5] = tested on: LXRb homodimer (NR concentration 270 nM)
How it was run: as §1

[6] = tested on: PPARa:RXRa (NR concentration 270 nM, RXRa partner concentration 90 nM)
How it was run: as §1

[7] = tested on: PPARg:RXRa (NR concentration 180 nM, RXRa partner concentration 90 nM)
How it was run: as §1

[8] = tested on: PPARg:RXRa 270nM:90nM, anti-RXR (NR concentration 270 nM, RXRa partner concentration 90 nM)
How it was run: as §1

[9] = tested on: PPARg:RXRa 30nM:10nM, anti-RXR (NR concentration 30 nM, RXRa partner concentration 10 nM)
How it was run: as §1

[10] = tested on: PPARg:RXRa 90nM:30nM, anti-RXR (NR concentration 90 nM, RXRa partner concentration 30 nM)
How it was run: as §1

[11] = tested on: PPARg:RXRa DBDmut IVT, anti-RXR (DBD mutation: RXRa K156A/R161A, NR concentration 270 nM, RXRa partner concentration 90 nM)
How it was run: as §1

[12] = tested on: PPARg:RXRa IVT, anti-PPARg (NR concentration 270 nM, RXRa partner concentration 90 nM)
How it was run: as §1

[13] = tested on: PPARg DBDmut:RXRa IVT, anti-PPARg (DBD mutation: PPARg1 K132A/R137A, NR concentration 270 nM, RXRa partner concentration 90 nM)
How it was run: as §1

[14] = tested on: PPARg DBDmut IVT, anti-PPARg (DBD mutation: PPARg1 K132A/R137A, NR concentration 270 nM)
How it was run: as §1

[15] = tested on: PPARg homodimer (NR concentration 180 nM)
How it was run: as §1

[16] = tested on: PXR:RXRa (NR concentration 270 nM, RXRa partner concentration 90 nM)
How it was run: as §1

[17] = tested on: PXR homodimer (NR concentration 270 nM)
How it was run: as §1

[18] = tested on: RARa:RXR (NR concentration 270 nM, RXRa partner concentration 90 nM)
How it was run: as §1

[19] = tested on: RARa homodimer (NR concentration 270 nM)
How it was run: as §1

[20] = tested on: RARb:RXRa (NR concentration 270 nM, RXRa partner concentration 90 nM)
How it was run: as §1

Sequence | PBM binding z-score [1] | PBM binding z-score [2] | PBM binding z-score [3] | PBM binding z-score [4] | PBM binding z-score [5] | PBM binding z-score [6] | PBM binding z-score [7] | PBM binding z-score [8] | PBM binding z-score [9] | PBM binding z-score [10] | PBM binding z-score [11] | PBM binding z-score [12] | PBM binding z-score [13] | PBM binding z-score [14] | PBM binding z-score [15] | PBM binding z-score [16] | PBM binding z-score [17] | PBM binding z-score [18] | PBM binding z-score [19] | PBM binding z-score [20]
ATCGAAAGGTCGTGAGTTGAGTATACAGAAAGGC | 4.98 | 3.53 | 0.0498 | 2.99 | 0.743 | 4.84 | 3.55 | 3.9 | 1.82 | 2.85 | -0.00462 | 1.66 | 1.4 | 1.03 | 1.91 | 3.2 | 0.152 | 3.9 | 0.363 | 3.82
ATCGAAAGGTCGGCGAGGTGAGTATACACCGTTT | 3.23 | 2.52 | -0.167 | 1.9 | 0.199 | 3.76 | 1.57 | 2.25 | 0.34 | 1.11 | -0.166 | 1.39 | 0.74 | 0.0118 | 0.989 | 2.25 | -0.157 | 2.77 | -0.0319 | 3.5
AGTACAGGGTCATCGTAGGCCAGAGTACGCACAG | 7.3 | 5.7 | 0.868 | 4.07 | 1.05 | 5.87 | 6.41 | 5.7 | 2.18 | 4.41 | 1.41 | 3.74 | 2.14 | 0.916 | 3.28 | 4.88 | 0.894 | 5.21 | 0.349 | 4.46
CCTGACAGGTGAAAGGTAACTCAGTCTGGTACGC | 0.803 | 0.991 | -0.258 | 0.923 | -0.669 | 3.38 | 5.7 | 6.09 | 4 | 5.75 | 2.33 | 2.82 | -0.213 | -0.0292 | 0.546 | 0.876 | -0.396 | 1.84 | 0.115 | 1.3
ATATGTAGGTTAGCCGGGGTCATTCAGACTAGGC | 5.13 | 5.67 | 3.14 | 4.72 | 0.687 | 5.6 | 6.59 | 5.96 | 3.47 | 5.29 | 7.11 | 6.89 | 1.14 | 1.79 | 2.77 | 6.72 | 4.32 | 6.2 | 0.664 | 3.31
CCTACTGGGCCGTCAGGTCATTGATATCAACGTT | 1.31 | 0.772 | 0.809 | 1.21 | -0.585 | 1.71 | 0.704 | 1.92 | 0.179 | 1.15 | 1.17 | 2.14 | -0.782 | -0.667 | 0.741 | 1.33 | 0.502 | 1.53 | 0.0542 | 1.66
TCTATTAGTAGATTAGGGCAACCGAAACAGCGGA | 0.325 | 0.084 | -0.337 | 0.176 | 0.298 | 0.659 | 0.254 | 1.64 | 3.45 | 2.5 | 2.26 | 1.17 | 0.69 | 0.0955 | 0.0523 | 0.229 | 0.0465 | 0.245 | 0.073 | 0.344
